# Screening results from PubChem BioAssay.
# Hits are enriched below; roughly 2.8% of the tested compounds scored in any of these assays.
# KDM5B inh – blocks human KDM5B histone demethylase activity; Q9UGL1; KDM5B demethylase, FDH-coupled NADH fluorescence (FDH is formaldehyde dehydrogenase); Potency, µM (top dose mostly 57.7 µM), usual class: inhibitors; 220,000 compounds, 2.6% hits; AID 1347165; note: potency is the fitted concentration of half-maximal effect; 0% is about no effect; nearly all actives have a fitted effect of over 70% in size
#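 Coupled FDH/NAD⁺ fluorescence readout. KDM5BΔAP 200 nM final; compound titration, 10 min RT preincubation; substrate mix 12.5 µM H3K4me3, 25 µM 2-OG, 50 µM Fe(II), 100 µM ascorbate, 0.25 mM NAD⁺, 0.25 U/mL FDH; ΔRFU over 30 min.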
# SNCA viab count – counter-screen for SNCA expression inhibitors: cell viability | HEK-293-SNCA-luc viability, GF-AFC fluorescence, 24 h | Potency, µM (highest dose often 57.1 µM), for the others: at the top dose activity change, negative = cytotoxicity, usual class: cytotoxic | 150,000 compounds, 0.12% hits;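 note: potency is the fitted concentration of half-maximal effect; 0% = DMSO-treated cells and -100% = medium-only wells without cells; nearly all actives have a fitted effect of over 30% in size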
#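 Cytotoxicity counterscreen: after 24 h compound treatment of genome-edited SNCA-luciferase HEK-293 cells, live-cell protease substrate GF-AFC read by fluorescence after 30 min; activity scaled between DMSO (0%) and medium-only (-100%), curves Hill-fitted.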
# SNCA expr inh – reduces expression of the alpha-synuclein gene; 140,000 compounds, 0.17% hits; Potency, µM (series often up to 57.2 µM), inactives show at the top dose activity change, negative = inhibition, usual class: inhibitors; HEK-293 SNCA-luciferase knock-in, luminescence, 24 h; AID 1671194;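 note: potency is the fitted concentration of half-maximal effect; plate controls were DMSO cells for no effect and cell-free wells for full effect; nearly all actives have a fitted effect of over 45% in size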
# IP6K1 inh – blocks human inositol hexakisphosphate kinase 1; AID 1645851; 140,000 compounds, 0.81% hits; Q92551; activity change, % (series mostly up to about 58 µM); IP6K1 kinase, ADP-Glo luminescence, 2 h; active compounds read low; in the data active = activity change below about -25%; note: % is set by controls: 0 for no effect and ±100 for the full control effect
# Target sequence (Q92551 whole entry, looked up): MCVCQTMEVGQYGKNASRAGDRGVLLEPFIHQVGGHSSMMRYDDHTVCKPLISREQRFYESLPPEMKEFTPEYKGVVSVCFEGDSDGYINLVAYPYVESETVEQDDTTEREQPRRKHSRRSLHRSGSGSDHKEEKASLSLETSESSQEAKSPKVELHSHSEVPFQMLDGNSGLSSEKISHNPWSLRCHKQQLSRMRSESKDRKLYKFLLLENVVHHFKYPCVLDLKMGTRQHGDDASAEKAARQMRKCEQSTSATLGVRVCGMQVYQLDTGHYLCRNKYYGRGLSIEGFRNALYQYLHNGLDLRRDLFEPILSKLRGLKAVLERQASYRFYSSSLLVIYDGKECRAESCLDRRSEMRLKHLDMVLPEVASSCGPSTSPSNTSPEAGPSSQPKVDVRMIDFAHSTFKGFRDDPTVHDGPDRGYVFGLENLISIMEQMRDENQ
#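 ADP-Glo luminescence measures ADP made by human IP6K1 during a 2 h RT reaction with ATP/IP6 (mix at 1.3 mM/130 uM); top library doses 57.5 and 19.1 uM final.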
# Active calls of the source: *; i = inactive; ? = inconclusive; nt = not tested or not shown; ! = a repeat was not active; [ ] = remark or other dose. Unless noted, calls come from the whole dose curve; as a rule, active = well fitted curve in the direction sought with a large enough effect; inconclusive = small, poorly fitted or top-dose-only effect, or another doubt; inactive = no such curve, though single readings can be large; an effect the other way counts as inactive or inconclusive.
SMILES,KDM5B inh,SNCA viab count,SNCA expr inh,IP6K1 inh
COc1ccc(-c2nnc([C@H]3CCN(Cc4ncc[nH]4)C3)o2)cc1,35.5µM*,-7.0%[87.6 µM],6.3%[87.6 µM],14.3
Cc1ccccc1C(=O)NCCNC(=O)c1cccc(-c2ccsc2)c1,nt,-23.9%,27.3%,-0.3
O=C(Cc1ccc2c(c1)OCO2)N1CCNc2cnc(Nc3cccc(F)c3)nc2C1,31.6µM*,-16.1%[87.6 µM],-23.0%[87.6 µM],-23.2
COc1ccc2c(C)c(-c3nc(C4CCOC4)no3)oc2c1 (centres undefined),31.6µM*,5.4%,67.4%,-2.9
COc1ccccc1Nc1ccnc(N2CCCC(C(=O)NCCc3ccccc3F)C2)n1 (centres undefined),nt,-0.7%[12.5 µM],?,13.5
Cc1ccc(C(=O)NCc2nnc3cc(-c4nc(C(C)C)no4)ccn23)cc1,10µM*,5.3%,6.7%,6.5
CC1(CNc2ccccc2)COc2ccc(C(=O)NCCN3CCOCC3)cc2N1 (centres undefined),i,13.4%[87.6 µM],-18.1%[87.6 µM],-2.2
COc1ccc(OC)c(NC(=O)Cn2ccn3nc(-c4ccccc4)c(CO)c3c2=O)c1,?,3.2%,-4.9%,43.4
Cn1cnc2ccc(-c3ccsc3)nc2c1=O,35.5µM*,-9.0%[87.6 µM],11.7%[87.6 µM],-2.0
COC(=O)[C@@H]1Cc2nc[nH]c2CN1Cc1ccc(NC(C)=O)cc1,?,-3.2%[87.6 µM],-9.5%[87.6 µM],12.1
O=C(NCc1nnc2ccc(-c3ccc(Cl)cc3)nn12)c1cccc(Br)c1,28.2µM*,5.8%,-14.4%,13.6
CN(Cc1ccccc1)C(=O)c1cc(-c2cccc(F)c2)nc2c1cnn2C,nt,nt,nt,-1.3
CC(=O)Nc1ccc(S(=O)(=O)N2C[C@@H]3C[C@H](C2)c2ccc(-c4ccc5ccccc5c4)c(=O)n2C3)cc1,25.1µM*,5.1%,40.4%,7.1
COCc1ccc2c(c1)c(OC(C)(C)C(=O)NCC[S+](C)(=O)[O-])nn2Cc1cccnc1,i,4.8%,12.3%,4.4
CN(CCc1ccccn1)c1ccc(-c2nc(COc3ccccc3)no2)cn1,28.2µM*,-15.6%,63.2%,10.8
COCCn1cnc2ccc(-c3ccc(F)c(Cl)c3)nc2c1=O,31.6µM*,-4.0%[87.6 µM],35.4%[87.6 µM],4.9
Cc1ccc(C)c(N2CCN(c3nc4ccccc4c(=O)n3-c3ccccc3)CC2)c1,?,24.9%,2.51µM*,-7.7
O=C(NCc1ccoc1)c1ccc2nc(-c3ccc(F)cc3)cn2c1,25.1µM*,-2.1%,46.2%,-5.7
c1cc(-c2noc([C@@H]3CCCN3C3CCC3)n2)cc(N2CCOCC2)n1,35.5µM*,-8.9%[87.6 µM],0.4%[87.6 µM],-9.4
Cc1ccc(O)c(C(=O)/C=C/c2ccc(Cl)cc2Cl)c1,i,nt,nt,nt
CN1CCN(c2ccc(C(=O)Nc3n[nH]c4ccc(Cc5cc(F)cc(F)c5)cc34)c(NC3CCOCC3)c2)CC1,nt,27µM*!,?,-11.8
Cc1ccccc1C(=O)NC1CCN(c2ccc3nnc(-c4ccccc4)n3n2)CC1,nt,nt,nt,-3.2
O=C(Nc1ccc(-c2nnc3n2CCCC3)cc1)c1ccc(F)cc1,i,8.8%,32.2%,37.3
CCCCOc1ccc(-c2nc(C3CC(=O)N(c4ccc(F)cc4)C3)no2)cc1 (centres undefined),31.6µM*,-13.0%,?,-8.0
COc1ccc(OC)c(CNC(=O)c2nn(C)c3c2CSc2ccccc2-3)c1,?,10.9%,-5.9%,35.2
SMILES,KDM5B inh,SNCA viab count,SNCA expr inh,IP6K1 inh
O=C(c1ccc(F)cc1)N1CCN(c2nnc3ccccn23)CC1,28.2µM*,6.8%,-2.6%,43.6
Cc1cccc(Cn2cc3c(=O)n(CC(=O)Nc4ccc(C)c(F)c4)nc-3c3cc(F)ccc32)c1,i,-13.8%,22.4µM*,5.5
Cc1nc2scc(CC(=O)N3CCOCC3)n2c(=O)c1-c1cc(C)n(-c2ccc(C(C)C)cc2)n1,25.1µM*,-2.7%,-2.3%,5.1
COc1ccc(/C=C/c2ccc3c(c2)C(=O)N2C[C@@H](NC(=O)CC(C)(C)CC(=O)O)C[C@H]2C(=O)N3)cc1,22.4µM*,-0.9%,-16.7%,-4.3
COc1ccccc1CNC(=O)[C@H]1CN(C(C)C)C[C@H]1C(=O)O,i,?,-16.8%,7.8
O=C(NC1CCCC1)c1nc2cccnc2n(CCc2ccccc2)c1=O,nt,7.2%,?,11.5
CC1=C[C@@H](CNS(=O)(=O)c2ccc(C)cc2)[C@H](C(C)C)C[C@H]1CC(=O)N(C)Cc1cccnc1,i,?,-21.7%,-1.1
N#Cc1ccc(CN2CCC(c3nc4ccc(F)cc4c(=O)[nH]3)CC2)cc1,i,-2.9%,0.3%,-3.2
COc1ccccc1CCC(=O)N[C@@H]1CN(c2ncccn2)C[C@H]1CN(C)C,31.6µM*,-8.6%,2.2%,3.0
O=C(c1ccccc1)N1CCCC2(C1)Nc1cccnc1NC2=NC1CCCC1 (centres undefined),28.2µM*,-22.0%,-9.2%,0.0
Cc1cc2ncn(-c3ccc([N+](=O)[O-])cc3Cl)c2cc1C,i,nt,nt,nt
Cc1ccc(OCC(=O)Nc2ccc3nc(SCC(N)=O)sc3c2)cc1,i,-0.2%,28.3%,8.2
O=C(NCc1cccc(Cl)c1)C1CCCN1c1nccc(Nc2ccccc2F)n1 (centres undefined),nt,-18.5%[12.5 µM],?,-10.7
CN1CCN(C(=O)C[C@@H]2CCNC[C@@H]2Cc2cc(-c3ccc(C(C)(C)C)cc3)on2)CC1,i,6.1%,13.4%,5.3
Cn1nccc1CN1CCC2(CC1)CC(=O)c1ccccc1O2,28.2µM*,-18.4%[87.6 µM],53.0%[87.6 µM],11.5
Cc1ccc(-c2cc3c(ccn3CC3CCN([S+](C)(=O)[O-])CC3)c(N3CCOCC3)n2)cn1,31.6µM*,-1.0%,12.4%,1.6
COc1cc2c(cc1OC)C(C[C@H]1CN(C(=O)c3cccn3C)CC[C@H]1CC(=O)O)=NCC2,31.6µM*,7.7%,-27.2%,1.9
Cn1nccc1CN1CCC2(COc3ccccc3C(=O)N2)C1 (centres undefined),?,2.4%[87.6 µM],-11.1%[87.6 µM],10.7
COc1ccc2[nH]c3c(c2c1)CCNC31CCN(C(C)C)CC1,22.4µM*,7.0%[12.5 µM],1.6%,8.8
COc1ccc2[nH]c(C(=O)N3CCCCCNC(=O)[C@@H]4CCC[C@@H]43)cc2c1,28.2µM*,-1.5%,-28.5%,0.4
CC(=O)N1C[C@@H]2CCCN3CCC[C@@H]([C@H]23)[C@H]1CCCC(=O)NCCN(C)C,28.2µM*,8.6%,36.1%,4.2
Cc1ccc(C(=O)NCc2nnc3cc(-c4nc(C)no4)ccn23)cc1,11.2µM*,-0.8%,5.1%,9.4
N#Cc1cccc(N2CCC(Oc3ccc(Cl)cc3)(C(=O)O)CC2)n1,?,4.0%,13.9%,3.3
CC1(C)CC(=O)C2=C(C1)NC(Nc1nc3ccccc3o1)=NC2c1cccc(Cl)c1 (centres undefined),i,nt,nt,nt
COc1ccc(F)cc1-c1ccc(CN2CCC(NC(=O)Nc3ccccc3)C2)cc1 (centres undefined),nt,nt,nt,7.0
